Bioassay records as filed in PubChem.
HEK293 tox = cytotoxicity in counter-screen for GLP-1R inverse agonists; HEK293 cAMP-luciferase reporter cells, luminescence, 24 h; Potency, µM (series often up to 38.3 µM), for the others: at the top dose activity change, negative = inhibition, usual class: inhibitors; actives 0.13% (n = 410,000); AID 624418;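 also: loss of luciferase light is scored as toxicity; % is scaled to controls: 0 for no effect and ±100 for the full control effect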
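To flag toxic compounds, the library was rerun on cells for 24 hr at 37 deg C and 5% CO2. Viability-linked luminescence was captured 12 min after adding luciferase detection reagent.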
TrxR1 substrate = rat thioredoxin reductase 1 substrate activity; O89049; AID 588456; actives 0.01% (n = 390,000); purified TrxR1 substrate turnover, NADPH consumption readout; Potency, µM (highest dose often 114 µM), inactives show top-dose activity change, negative = substrate turnover; also: % is scaled to controls: 0 for no effect and ±100 for the full control effect; nearly all actives have a fitted effect of over 50% in size
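Rat TrxR1, dispensed at 90 nM, was prereduced with 400 uM NADPH (final) for 5 min at ~22 deg C, then incubated with compound 15 min before 400 uM selenite. A first-read NADPH fluorescence drop versus no-compound background flagged substrates.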
GLP1R inv ag = inverse agonists of human GLP-1 receptor; P43220; HEK293 GLP-1R CRE-luciferase, luminescence, 24 h; GLP-1R form is constitutively active; Potency, µM (highest dose often 38.3 µM), inactives show at the top dose activity change, negative = inhibition, usual class: inhibitors; actives 1.6% (n = 410,000); AID 624417; also: % is scaled to controls: 0 for no effect and ±100 for the full control effect; nearly all actives have a fitted effect of over 55% in size
Target sequence (P43220 whole entry, looked up): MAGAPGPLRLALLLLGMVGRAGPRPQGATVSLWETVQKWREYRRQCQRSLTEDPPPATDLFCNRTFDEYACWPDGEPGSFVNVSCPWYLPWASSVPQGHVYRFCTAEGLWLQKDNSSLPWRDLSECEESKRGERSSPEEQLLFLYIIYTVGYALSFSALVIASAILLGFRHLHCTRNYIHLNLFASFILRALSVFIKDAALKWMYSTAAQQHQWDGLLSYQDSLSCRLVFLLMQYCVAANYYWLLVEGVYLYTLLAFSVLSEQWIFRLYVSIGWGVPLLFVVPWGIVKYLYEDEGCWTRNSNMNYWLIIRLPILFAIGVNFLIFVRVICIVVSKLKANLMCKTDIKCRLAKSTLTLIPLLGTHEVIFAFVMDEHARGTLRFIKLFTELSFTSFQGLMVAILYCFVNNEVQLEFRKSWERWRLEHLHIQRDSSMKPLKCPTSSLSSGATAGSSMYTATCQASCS
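Luminescence readout: a drop in cAMP-driven luciferase signal flags inverse agonism at a constitutively active GLP-1R stably expressed in HEK293. Compound exposure lasted 24 hr at 37 deg C, 5% CO2.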
IDH1 R132H inh = inhibitors of human mutant IDH1 R132H; Potency, µM (titrated, usually from 76.6 µM), for inactives: at the highest dose activity change, negative = inhibition, hits mostly inhibitors; actives 0.093% (n = 390,000); O75874; AID 602179; IDH1-R132H enzyme, NADPH consumption, diaphorase/resazurin fluorescence; also: % is scaled to controls: 0 for no effect and ±100 for the full control effect; nearly all actives have a fitted effect of over 65% in size
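IDH1-R132H (0.5 ug/mL) preincubated 30 min with compound, then NADPH (0.016 mM) and alpha-KG (2 mM) added; 80 min at RT, pH 7.5. Remaining NADPH coupled via diaphorase/resazurin to fluorescence (540/590 nm); concentration-response curves normalized to no-enzyme control.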
GLP-1R agonist = GLP-1 receptor (human) agonism; actives 0.007% (n = 380,000); P43220; AID 624172; HEK293 GLP-1R CRE-luciferase, luminescence, 4-6 h; cells express a hypersensitive GLP-1R form; Potency, µM (titrated, usually from 45.6 µM), for inactives: top-dose activation, usual class: activators; also: % of control where 0% means no effect
TrxR1 inh = blocks rat thioredoxin reductase 1; actives 1% (n = 390,000); recombinant rTrxR1, NADPH fluorescence consumption, selenite substrate; Potency, µM (highest dose often 114 µM), without a hit: at the top dose activity change, negative = inhibition, hits mostly inhibitors; also: % is scaled to controls: 0 for no effect and ±100 for the full control effect; nearly all actives have a fitted effect of over 65% in size
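Rat TrxR1 (90 nM in the dispensed reagent) was pre-reduced with 400 uM NADPH for 5 min at room temperature, then incubated with compound for 15 min. After 400 uM selenite was added, NADPH fluorescence (Ex 340/Em 450 nm) was followed for 8 min.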
Active calls of the source: *; ? = inconclusive; . = no result given; [ ] = dose if it differs, or a comment. Rows were chosen to be rich in hits. Some 2.7% of all compounds tested hit in one or more screens of this group. Calls follow the shape of the dose curve; as a rule, active = well fitted curve in the direction sought with a large enough effect; inconclusive = small, poorly fitted or top-dose-only effect, or another doubt; inactive = no such curve, though single readings can be large; an effect the other way counts as inactive or inconclusive. Potency is read from the fitted curve at half-maximal effect.

SMILES	HEK293 tox	TrxR1 substrate	GLP1R inv ag	IDH1 R132H inh	GLP-1R agonist	TrxR1 inh
CC(C)(C)OC(=O)NCCCCCNC(=O)c1[nH]cnc1C(=O)Nc1ccc(Cl)cc1	?	-6%	?	0%	-5%	12%
COc1cc(CC(C)N)c(OC)cc1Br (stereo not drawn)	.	.	.	.	-4%	.
S=C(SSC(=S)N1CCCCC1)N1CCCCC1	.	.	.	.	-7%	.
CCOc1cc(CNC(C)(C)CO)cc(Br)c1OCc1ccc(Cl)cc1Cl	?	4%	5µM*	10%	-16%	0%
Cc1cccc(N(CC(=O)NCCSc2ccc(Cl)cc2)S(=O)(=O)c2ccccc2)c1C	-5%	-4%	10µM*	-3%	.	5%
CCC1CC2CC3c4[nH]c5ccc(OC)cc5c4CCN(C2)C13 (stereo not drawn)	.	.	.	.	2%[96 µM]	.
COc1ccc(OC)c(N2C(=O)/C(=C/c3ccco3)C(=O)NC2=S)c1	0%	-10%	33%	1%	0%	28µM*
C=CCN1C(=O)/C(=C/c2ccc(Br)s2)C(=O)NC1=S	-22%	-2%	-9%	-10%	-15%	6.3µM*
CCOC(=O)C1(CCOc2ccccc2)CCN(Cc2cccc(O)c2)CC1	-18%	6%	?	17%	5%	28%
COC(=O)C1=C(c2ccc(-c3ccccc3)c(F)c2)C[C@@H]2CC[C@H]1N2C(=O)N1CCCCC1	2%	-5%	11µM*	6%	6%	10%
COc1ccc(C(=O)Nc2ccc3c(c2)N(C)C(=O)c2ccccc2S3)cc1OC	-24%	-6%[57.1 µM]	?	-7%	.	3%[57.1 µM]
Cc1ccc(-n2c(SCC(=O)Nc3cccc(S(N)(=O)=O)c3)nc3ccccc32)cc1	?	-4%	-8%	?	-3%	5%
CCOP(=O)(OCC)c1nc(-c2ccc(Br)cc2)oc1N1CCCCC1	1%	5%	8.9µM*	3%	13%	-10%
CCN1C(=O)NC(=O)/C(=C\c2cn(CC(=O)N3CCCCC3C)c3ccccc23)C1=O (stereo not drawn)	1%	-5%	6%	10%	-6%	20µM*
CCOC(=O)N1CCN(/[N+]([O-])=N/Oc2ccc([N+](=O)[O-])cc2[N+](=O)[O-])CC1C (stereo not drawn)	.	-16%	.	.	.	?
N=C(N)c1ccc(-c2ccc(-c3ccc(C(=N)N)cc3)o2)cc1	.	473%	.	.	.	?
CCn1nc(-c2ccccc2)nc2c(=O)n(C)c(=O)nc1-2	?	?	5µM*	13%	-26%	-29%[57.1 µM]
C=CCn1c2ccccc2c2nnc(SCCCn3c(=O)[nH]c4ccccc43)nc21	?	-4%	-28%	-1%	-24%	4%
C[C@@H]1CN([C@H](C)CO)C(=O)c2cc(NC(=O)Nc3ccc(C(F)(F)F)cc3)ccc2O[C@H]1CN(C)S(=O)(=O)c1cccs1	?	-2%	?	-17%	-4%	23%
O=C(Nc1ccc(-c2cn3ccsc3n2)cc1)c1ccc(F)c(S(=O)(=O)N2CCOCC2)c1	?	-5%	?	-5%	-26%	-5%
CS(=O)(=O)c1ccc(C(=O)C2C(=O)CCCC2=O)c([N+](=O)[O-])c1	.	.	.	.	24%[96 µM]	.
Cc1ccsc1/C=C1\C(=O)NC(=S)N(C)C1=O	-11%	7%	37%	3%	-4%	32µM*
CNCC[C@H](Oc1cccc2ccccc12)c1cccs1	-13%	2%	11µM*	-6%	-1%	?
Cc1cccc(N2C(=O)/C(=C/c3ccc(CN(CCC#N)S(C)(=O)=O)o3)C(=O)NC2=S)c1	6%	-16%	1%	-1%	-7%	7.9µM*
Cc1cc(C)cc(OCC(O)CN2CCC(CN3C(=O)c4cccc5cccc(c45)C3=O)CC2)c1 (stereo not drawn)	?	3%	?	-2%	-2%	8%
SMILES	HEK293 tox	TrxR1 substrate	GLP1R inv ag	IDH1 R132H inh	GLP-1R agonist	TrxR1 inh
CCc1ccccc1Nc1nn2c(=O)c3ccc(C(=O)Nc4cc(C)cc(C)c4)cc3nc2s1	-15%	-4%	?	-12%	-4%	14%
COC(=O)C1(C(=O)OC)C[C@H](c2ccc(OC)cc2)N(Cc2ccccc2OC)[C@@H]1c1ccccc1	16%	.	?	.	.	.
CCOC(=O)C1(c2ccccc2)CCN(CC(=O)Nc2ccc(C)cc2)CC1	-10%	-6%	8.9µM*	-1%	15%	10%
O=[N+]([O-])c1ccc(/C=N/Nc2ccnc3cc(Cl)ccc23)o1	?	-1%	-13%	5%	11%	?
CC(C)c1cc(C(=O)OCC(=O)NC(=O)NCc2ccco2)c(O)c(C(C)C)c1	?	-1%[57.1 µM]	3.5µM*	5%	5%	0%[57.1 µM]
Cc1ccc(OCCn2cccc2/C=C2/C(=O)NC(=O)N(Cc3ccco3)C2=O)cc1	-4%	4%	-25%	1%	12%	40µM*
CCOc1ccc(N2C(=O)NC(=O)/C(=C\c3ccc(N4CCCCC4)o3)C2=O)cc1	12%	-22%	16%	3%	7%	-26%
COc1ccc(CCNC(=O)N2c3ccccc3Sc3ccccc32)cc1	-18%	1%	7.9µM*	2%	7%	7%
C=CC[C@@H](CC(=O)N(CCO)Cc1ccccc1)C(=O)N[C@H](COC(=O)[C@H](CC=C)CC(=O)OC(C)(C)C)Cc1c[nH]c2ccccc12	-21%	-15%	?	15%	-3%	1%
OC(c1cccc(Cl)c1)(c1cccc(Cl)c1)C1CN2CCC1CC2 (stereo not drawn)	?	-9%[57.1 µM]	4µM*	6%	10%	25%[57.1 µM]
O=C(COc1ccc2ccccc2c1)N1CCN(Cc2c[nH]c3ccccc23)CC1	-32%	3%	11µM*	8%	-2%	6%
Cc1ccc(C(C#N)=Cc2ccc3c(c2)OCO3)cc1	-12%	.	10µM*	3%	0%	.
O=C(NCCc1ccccc1)[C@@H]1CC=C[C@@H]2CCN(Cc3ccc(Cl)c(Cl)c3)C(=O)[C@@H]21	-6%	3%	?	-4%[38.3 µM]	7%	27%
